M18AAP inhibitor = blocks P. falciparum M18 aspartyl aminopeptidase; recombinant PfM18AAP, H-Glu-NHMec fluorogenic cleavage; inhibition, % at 7.35 µM; 1.2% of 290,000 active;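 active means inhibition above the campaign mean inhibition over all tested compounds plus 3 SD, cut at about 28% in these data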;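 further: 0% = plate median of test compound wells and 100% = 2 mM ZnCl2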
PfG6PD inh = PfG6PD (Plasmodium falciparum) enzyme inhibition | PfGluPho enzyme, NADPH resazurin-diaphorase fluorescence | inhibition, % at 20 µM | 0.78% of 350,000 active;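 active means inhibition reaching at least a set limit at 20 µM in the primary screen, cut at about 59% in these data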;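 further: 0% = DMSO wells with substrate and 100% = DMSO wells lacking glucose-6-phosphate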
H9c2 protect = modulators protecting cardiomyocytes from myocardial damage | H9c2 cardiomyocytes, H2O2 injury protection, ATPLite, 2 h | protection from H2O2 cell death, % at 20 µM | 0.63% of 360,000 active | AID 588492;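 active means compounds giving at least 50% protection of heart cells from peroxide-induced death in the single-dose screen, raw or plate-pattern-corrected value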;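 further: 0% = DMSO wells with peroxide and 100% = DMSO wells without peroxide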
PHOSPHO1 inh = inhibitors of human PHOSPHO1 phosphatase | Q8TCT1 | recombinant PHOSPHO1, absorbance phosphatase assay | inhibition, % at 13.3 µM | 1.1% of 290,000 active | AID 1565; in the data active means inhibition above about 60%
Target sequence (Q8TCT1 whole entry, looked up): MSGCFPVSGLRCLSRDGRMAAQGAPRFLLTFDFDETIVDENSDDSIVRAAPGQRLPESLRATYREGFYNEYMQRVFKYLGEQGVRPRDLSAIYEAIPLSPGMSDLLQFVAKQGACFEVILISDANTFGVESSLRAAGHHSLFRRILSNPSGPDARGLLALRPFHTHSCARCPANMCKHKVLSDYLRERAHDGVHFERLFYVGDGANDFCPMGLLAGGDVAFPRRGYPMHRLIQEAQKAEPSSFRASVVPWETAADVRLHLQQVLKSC
ALR H2O2 inh = blocks human ALR sulfhydryl oxidase activity | purified ALR, DTT oxidation, H2O2 HRP-luminol luminescence | 3.8% of 290,000 active | AID 485317 | inhibition, % (concentration not given with the values);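 active means mean replicate inhibition above about 79%, with every replicate also reaching it, limit read from the data; inconclusive means only one of the two criteria met; inactive means mean below limit and not every replicate reaching it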
Target sequence (P55789 whole entry, looked up): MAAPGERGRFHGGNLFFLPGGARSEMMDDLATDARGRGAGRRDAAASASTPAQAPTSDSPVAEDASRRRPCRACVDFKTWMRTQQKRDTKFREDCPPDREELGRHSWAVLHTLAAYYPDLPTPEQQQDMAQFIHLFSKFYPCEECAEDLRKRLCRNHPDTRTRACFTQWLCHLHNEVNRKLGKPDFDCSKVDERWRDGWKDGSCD
PfGluPho conf = PfG6PD inhibition, single-dose confirmed | inhibition, % at 20 µM | 34% of 2,400 active | AID 504753 | shares compounds with PfG6PD inh | recombinant PfGluPho, NADPH-diaphorase-resazurin fluorescence;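 active means inhibition of at least 50% at 20 µM in any single replicate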;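 further: 0% = DMSO with substrate and 100% = DMSO lacking glucose-6-phosphate substrate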
Diaphorase 10uM = diaphorase inhibition or oxidation at 10 uM NADPH. inhibition, % at 20 µM. 39% of 820 active. diaphorase-coupled resazurin reduction, fluorescence, NADPH 10 uM. AID 504862. shares compounds with PfG6PD inh;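 active means average inhibition reaching 50% or more with the compound at 20 µM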;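 further: resorufin red fluorescence formed as diaphorase reduces resazurin using NADPH; 0% = DMSO with enzyme and 100% = DMSO without enzyme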
Diaphorase 30uM = counter-screen for P. falciparum G6PD inhibitors: diaphorase inhibitors, oxidizers; shares compounds with PfG6PD inh; 29% of 820 active; inhibition, % at 20 µM; Diaphorase/resazurin coupled assay, resorufin fluorescence, 30 uM NADPH; AID 504863;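 active means inhibition averaging 50% or more, tested at 20 µM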;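 further: 0% = DMSO with enzyme and 100% = DMSO wells lacking diaphorase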
* marks the source's active call; other numbers are inactive results; ? = inconclusive; . = no result shown. A selection: hits, their analogues and other compounds. The true share with any hit is near 5.6%.

SMILES	M18AAP inhibitor	PfG6PD inh	H9c2 protect	PHOSPHO1 inh	ALR H2O2 inh	PfGluPho conf	others
COc1ccc(C2=CC(=O)C[C@H](c3ccc(OC)cc3)C2)cc1	.	4.0	-3.3	.	-5.8	.
Cc1ccccc1N1C(=O)c2ccccc2N2C(=O)c3ccccc3C12 (stereo not given)	1.1	-9.0	-8.7	-9.1	-0.6	.
CCCS(=O)(=O)NC(=O)C1(C)CCN(C(=O)c2cccnc2Oc2ccccc2)C1 (stereo not given)	.	.	1.3	.	.	.
Cc1ccc(S(=O)(=O)/N=C(\c2ccccc2)N(C)S(=O)(=O)c2ccc(C)cc2)cc1	8.3	55.2	20.3	31.4	2.1	.
CCOc1cc(/C=N/Nc2nnc(C)n2N)ccc1O	24.9	59.1*	-6.6	.	99.4*	47.9
Cc1ccc(C(=O)N(C)Cc2ccc(N3CCOCC3)cc2)cc1S(=O)(=O)NCc1ccccc1	.	-4.8	8.4	.	3.8	.
CCOC(=O)c1sc(N)c(C(=O)Nc2ccccc2OC)c1C	23.0	66.1*	4.5	-71.2	-5.9	39.1
Cc1ccc(S(=O)(=O)N(C)/C(=N/S(=O)(=O)c2ccccc2)c2ccccc2)cc1	-4.9	82.3*	6.0	-3.4	99.4*	45.9
O=C(Cn1sc2ccccc2c1=O)Nc1ccc(Br)cc1	.	123.0*	-33.4	.	.	90.8*	Diaphorase 10uM=-7.9;Diaphorase 30uM=4.7
O=c1c2cccc(Cl)c2nc2n1Cc1ccccc1-2	-10.9	77.7*	1.8	81.3*	0.8	42.7
CCCCOCC(O)CCc1n[nH]c(=S)n1-c1ccccc1 (stereo not given)	18.8	18.6	7.6	32.2	.	.
COc1cccc2sc3ccc(C#CC4(O)CCCCC4)cc3c(=O)c12	7.5	68.1*	-4.4	-24.2	1.5	30.3
CCn1c(O)c(C2=NCCCC2)c2ccccc21	0.3	1.4	11.1	-22.1	.	.
COc1c(S(=O)(=O)N2CCN(C)CC2)ccc(Cl)c1Cl	-12.8	-9.9	1.2	40.1	1.3	.
CC1=C(C(=O)N(C)C)CC(CC(=O)NC2CCCCC2)C(=O)N1Cc1ccccc1 (stereo not given)	.	0.5	20.9	.	.	.
C=CCOc1ccc(Cl)cc1-c1noc(-c2csc([C@H]3C[C@H](O)[C@@H](CO)O3)n2)n1	.	.	8.3	.	.	.
Cc1onc(C(=O)Nc2sc3c(c2C(N)=O)CCCC3)c1[N+](=O)[O-]	12.8	64.1*	6.8	-1.4	10.7	47.2
Cc1ccc(C(=O)Nc2ccc(Br)c(C(F)(F)F)c2)cc1	7.1	68.5*	-20.7	17.7	-27.8	9.4
Cc1ccc(-c2nn(C)c(=O)c3ccccc23)cc1CNC(=O)/C=C/c1ccccc1	3.5	76.9*	2.0	24.0	.	76.0*	Diaphorase 10uM=59.0*;Diaphorase 30uM=50.0
O=C(Cn1sc2ccccc2c1=O)Nc1ccc(Cl)cc1	.	125.4*	-34.6	.	.	95.8*	Diaphorase 10uM=-30.1;Diaphorase 30uM=2.0
NC(CC(=O)O)c1ccc(Br)cc1 (stereo not given)	-6.2	-10.7	3.0	-8.9	.	.
Cc1ccc(C2C(C(=O)O)c3ccccc3C(=O)N2C)c(C)c1 (stereo not given)	4.6	3.8	-0.8	-17.0	-2.8	.
CCc1ccc(OCc2ccc(C(=O)OC)o2)cc1	-2.4	-5.3	-4.8	34.0	-6.3	.
O=C(NC(=S)NCCN1CCOCC1)c1ccc(F)cc1	-1.2	2.8	4.6	7.3	3.8	.
O=C(Nc1ccc(Br)cc1)c1cc2ccccn2n1	-0.3	71.2*	-10.4	22.6	.	28.6
SMILES	M18AAP inhibitor	PfG6PD inh	H9c2 protect	PHOSPHO1 inh	ALR H2O2 inh	PfGluPho conf	others
CCN(CC)S(=O)(=O)c1ccc(-c2cn3ccccc3n2)cc1	.	3.8	-2.0	.	.	.
CCCC1(C(=O)O)NC(c2ccccc2O)C2C(=O)N(Cc3ccccc3)C(=O)C21 (stereo not given)	-1.4	-3.6	-1.6	23.9	-19.5	.
Cc1ccc(S(=O)(=O)/N=C2\C=C(Nc3cccc(C(=O)O)c3)C(=O)c3ccccc32)cc1	5.6	67.4*	-14.5	-19.8	.	68.6*	Diaphorase 10uM=88.5*;Diaphorase 30uM=86.3*
C[C@H](CO)N1C[C@H](C)[C@@H](CN(C)C(=O)Nc2ccccc2F)OCc2cnnn2CCCC1=O	.	1.8	6.3	.	.	.
O=C(NN1CCOCC1)c1ccc(Br)cc1	.	-8.4	-0.4	.	15.2	.
CCC(C)[C@H]1COCCS(=O)(=O)N1Cc1ccc(Br)cc1 (stereo not given in full)	-2.5	-2.2	-10.5	-1.7	-3.5	.
COc1ccc(NS(=O)(=O)c2cccc(C(=O)NCC3CCCO3)c2)cc1 (stereo not given)	.	-3.9	-6.3	.	-10.8	.
O=C(CNS(=O)(=O)c1ccccc1)OCC(=O)c1ccc(Br)cc1	-6.0	-10.8	0.8	22.4	-1.8	.
Cc1ccc(S(=O)(=O)N(C)CC(=O)Oc2ccc(-c3nnco3)cc2)cc1	.	-5.6	0.0	.	.	.
Cc1cc(C)c(C)c(S(=O)(=O)Nc2ccc3cn[nH]c3c2)c1C	.	91.6*	-17.7	.	0.4	13.1
CCc1c(C(=O)Nc2ccccc2)c(C)[nH]c(=S)c1C#N	-3.8	59.1*	-0.4	49.8	10.2	54.4*	Diaphorase 10uM=-28.7;Diaphorase 30uM=-19.5
Cc1ccc(SCCN2CCC(C(C)(C)C)CCC2=O)cc1 (stereo not given)	4.6	1.4	-0.9	-7.3	-0.7	.
COc1ccc(OC)c(C2=Nn3c(nnc3-c3cc(OC)c(OC)c(OC)c3)SC2)c1	-3.5	97.8*	43.9	45.2	-1.3	88.8*	Diaphorase 10uM=81.5*;Diaphorase 30uM=69.8*
CCOc1ccccc1C(=O)Nc1cc(Cl)ccc1O	-0.2	67.0*	-31.5	5.7	-6.3	-9.0
Cn1c(=O)[nH]c(=O)c2c1nc([N+](=O)[O-])n2Cc1ccccc1	-0.3	85.7*	-10.8	-3.6	-29.5	88.2*	Diaphorase 10uM=49.7;Diaphorase 30uM=50.8*
Nc1nc2ccc(S(=O)(=O)N3CCCCC3)cc2s1	15.6	64.8*	1.3	50.4	97.7*	40.4
Cc1ccc2nc(SCC(=O)NCc3ccco3)c(C#N)cc2c1	-11.8	9.5	-5.0	27.6	48.2	.
Cc1[nH]c(=S)c(C#N)c(C)c1C(=O)Nc1ccccc1	-33.8	61.8*	5.2	95.0*	.	37.4
CCN(CC)c1ncnc2c1sc1nc(C)cc(C)c12	3.3	71.9*	19.1	13.8	14.0	36.0
O=S(=O)(c1ccc2oc(=S)[nH]c2c1)N1CCOCC1	.	65.6*	-0.4	.	61.5	19.5
O=C(Nc1cccc(C(F)(F)F)c1)c1csc(-c2ccncc2)n1	-1.7	54.5	4.0	29.9	-6.2	.

Bioassay records deposited in PubChem BioAssay by several laboratories.
